Screening results (PubChem BioAssay)
Sampled rows, rich in hits. Any-hit rate of the full collection: about 2.7%.
NadD block: blocks S. aureus nicotinate mononucleotide adenylyltransferase; inhibition, % at 20 µM; 360,000 compounds, 0.78% hits; AID 602399; purified NadD enzyme, colorimetric absorbance read-out; in the data active = inhibition above about 26%
MPTP inh: permeability transition pore inhibition; isolated mouse mitochondria, Ca2+ swelling absorbance, 30 min; inhibition, % at 10 µM; 360,000 compounds, 1.4% hits; AID 602449;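 active = inhibition of 50% or more, scaled per plate between neutral and stimulator controls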;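 note: 0% = DMSO wells given calcium and 100% = 1 mM EGTA wells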
aDG glyco up: alpha-DG glycosylation activation. AID 624168. Pro5-aDG cells, alpha-DG glycosylation AlphaScreen (IIH6); 0% Pro5, 100% B10-LARGE cell signal. activation, % at 10 µM. 360,000 compounds, 0.22% hits;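 active = activation of at least 8% versus controls, or a plate z-score of at least 8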;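 note: Pro5 are CHO cells carrying HIG-tagged alpha-DG that lacks glycosylation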
H9c2 TAG inh: inhibitors of triacylglycerol accumulation. H9c2 cells, Nile Red lipid (TAG) fluorescence; cells loaded with 200 µM oleic acid. 230,000 compounds, 0.66% hits. inhibition, % at 12.5 µM;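 active = pattern-corrected inhibition of lipid staining of at least 50% with the nuclear-stain viability signal not falling by more than 50%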;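 note: 0% = DMSO wells and 100% = triacsin C control wells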
MPTP counter: membrane potential counter-screen of mitochondrial pore inhibitors. inhibition, % at 10 µM. 5,000 compounds, 78% hits. shares compounds with MPTP inh. isolated mitochondria, Rhodamine 123 fluorescence; in the data active = inhibition above about 22%;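 note: 0% = DMSO vehicle and 100% = positive control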
MPTP swell DR: dose response confirmation of mitochondrial permeability transition pore inhibitors | IC50, µM | AID 651561 | shares compounds with MPTP inh | isolated mitochondria swelling, absorbance | 780 compounds, 58% hits; in the data active = IC50 below about 20 µM
MPTP cs DR: MPTP inhibitor counter-screen activity, dose response | isolated mitochondria counterscreen, fluorescence read-out | 780 compounds, 49% hits | IC50, µM | shares compounds with MPTP inh | AID 651564; in the data active = IC50 below about 80 µM
* = called active by the depositor.

Clc1ccc(OCCN2CCN(c3ncnc4sccc34)CC2)cc1 was read as NadD block -7, MPTP inh 100*, aDG glyco up 6 and MPTP counter 101*.
`Cn1cc([N+](=O)[O-])c(C(=O)Nc2cc(Oc3ccccc3)cc([N+](=O)[O-])c2)n1` gave NadD block -11, MPTP inh 1 and aDG glyco up 0.
COc1ccc2nc(-c3ccccc3)[nH]c2c1 was read as NadD block -2, MPTP inh 0, aDG glyco up 0 and H9c2 TAG inh 6.
CCc1c(C)nc2ncnn2c1NCCc1ccc(Cl)cc1 was read as NadD block -3, MPTP inh 90*, aDG glyco up 1, H9c2 TAG inh -32 and MPTP counter 40*.
`CCCCc1ccc(NC(=S)Nc2cccnc2)cc1` gave NadD block -6, MPTP inh 80*, aDG glyco up 1 and MPTP counter 73*.
Screening CCOC(=O)c1cc(-c2ccccc2)sc1NC(=O)CC returned NadD block -1, MPTP inh 0 and aDG glyco up 0.
Screening CC(=O)c1c(C)[nH]c(C(=O)Nc2cccc(C(F)(F)F)c2)c1C returned NadD block 0, MPTP inh 70*, aDG glyco up 0 and MPTP counter 86*.
COc1c(C(=O)Nc2nccs2)ccc2ccccc12 was read as NadD block -1, MPTP inh 1 and aDG glyco up 0.
Cc1noc(C)c1C(=O)Nc1sc(C)c(-c2ccccc2)c1C#N was read as NadD block -8, MPTP inh 74*, aDG glyco up 0 and MPTP counter 80*.
CC(=O)c1ccc(NC(=S)Nc2ccc(Br)c(Cl)c2)cc1 was read as NadD block 1, MPTP inh 96*, aDG glyco up 0, H9c2 TAG inh 1 and MPTP counter 100*.
Cc1cc2c(NCCc3ccccc3)ncnc2s1 was read as NadD block -2, MPTP inh 103*, aDG glyco up 3 and MPTP counter 95*.
Cc1ccc(S(=O)(=O)CNC(=S)c2cccc(Cl)c2)cc1 was read as NadD block -1, MPTP inh 77*, aDG glyco up 0 and MPTP counter 83*.
For O=C(Nc1ccc(Cl)cc1)C1CCC(=O)N1Cc1ccccc1Cl (configuration not stated) the results were NadD block -8, MPTP inh -1, aDG glyco up 0 and H9c2 TAG inh 10.
`CC1CNC(=S)N(c2ccccc2)C1=O` (configuration not stated) gave NadD block 0, MPTP inh 0, aDG glyco up 0 and H9c2 TAG inh -5.
`C=C(C)[C@@H]1CC[C@]2(C(=O)O)CC[C@]3(C)C(CCC4[C@@]5(C)CC[C@H](O)C(C)(C)C5CC[C@]43C)C12` (some centres not stated) gave NadD block 3, MPTP inh 1 and aDG glyco up 0.
For O=S(=O)(NCC(Nc1ccc(Cl)cc1)c1ccccc1)c1ccc(Cl)cc1 (configuration not stated) the results were NadD block -2, MPTP inh 87*, aDG glyco up 1, H9c2 TAG inh -58 and MPTP counter 85*.
For Cc1c(C(=O)Nc2ccc(Cl)cc2)c2ccccn2c1CCc1ccncc1 the results were NadD block 5, MPTP inh 85*, aDG glyco up 1 and MPTP counter 90*.
`O=C(Cc1ccc(Cl)cc1)Nc1ccc(SC(F)F)cc1` gave NadD block -11, MPTP inh 92*, aDG glyco up 0 and MPTP counter 105*.
Cc1n[nH]c(C)c1CCCCOc1ccccc1[N+](=O)[O-] was read as NadD block 2, MPTP inh 85*, aDG glyco up 1 and MPTP counter 74*.
For Cc1ccc(C(=O)Nc2nnc([C@H]3C[C@H](O)[C@@H](CO)O3)s2)cc1 the results were NadD block -3, MPTP inh 1, aDG glyco up 0 and H9c2 TAG inh -2.
Screening Cc1cccc(OCC(=O)Nc2nc3ccc([N+](=O)[O-])cc3s2)c1 returned NadD block 1, MPTP inh 67*, aDG glyco up 0 and MPTP counter 87*.
`CN(C)CCCN(C(=O)c1cc2cc([N+](=O)[O-])ccc2s1)c1nc2cc3c(cc2s1)OCCO3` gave NadD block 17, MPTP inh 83*, aDG glyco up 0, H9c2 TAG inh 45 and MPTP counter -30.
`CSc1nc2ccc(NS(=O)(=O)c3ccc(Br)s3)cc2s1` gave NadD block -6, MPTP inh 84*, aDG glyco up 0, H9c2 TAG inh -1 and MPTP counter 75*.
Screening C=C(C)/C=N/NC(=S)Nc1ccc(S(=O)(=O)N2CCOCC2)cc1 returned NadD block 0, MPTP inh 0, aDG glyco up 0 and H9c2 TAG inh 5.
`CCOc1cc(CNCc2ccncc2)cc(Br)c1OCc1ccccc1F` gave NadD block -7, MPTP inh 61*, aDG glyco up 3, H9c2 TAG inh -33 and MPTP counter 76*.
For CCOC(=O)c1sc(NC(=O)Nc2ccc(Cl)cc2)nc1C the results were NadD block 11, MPTP inh 97*, aDG glyco up 1, H9c2 TAG inh -18 and MPTP counter 67*.
`CNC(=O)N(O)C1N(NC(=O)Nc2cccc3ccccc23)C(=S)SC1(C)C` (configuration not stated) gave NadD block -7, MPTP inh -2 and aDG glyco up 0.
For O=C(COC(=O)c1cc(=O)[nH]c2ccccc12)NCc1ccc(Cl)cc1 the results were NadD block -2, MPTP inh -2, aDG glyco up 0 and H9c2 TAG inh -9.
For CCOC1=C2CN(S(=O)(=O)c3ccc(C)cc3)[C@@H](c3cccs3)C[C@H]2[C@H]2C(=O)N(c3ccccc3)C(=O)[C@H]2C1 the results were NadD block 5, MPTP inh 1 and aDG glyco up 0.
Screening Cc1nc2ccc(NC(=O)COc3ccccc3[N+](=O)[O-])cc2s1 returned NadD block 0, MPTP inh -2 and aDG glyco up 0.
COCCCNC(=S)N(CCO)Cc1cc2cc3c(cc2[nH]c1=O)OCO3 was read as NadD block 6, MPTP inh 0, aDG glyco up 0 and H9c2 TAG inh -3.
For C[C@H](O)[C@@H]1CN2CCc3c([nH]c4ccccc34)[C@@H]2C[C@@H]1N(C)C(=O)Nc1cc(Cl)cc(Cl)c1 the results were NadD block 7, MPTP inh -1, aDG glyco up 0 and H9c2 TAG inh 3.
